Reference: PubChem BioAssay AID1159580 (chemical genetic matrix, 2015)
Among all 5,500 compounds or so, about 2,000 (36%) were called active. Inconclusive results (about 18%) are left out. Cut-off read from the data, not from the text of the source: active = normalized growth mostly below about 0.91 (no sharp cut-off); inconclusive = no clear call, values can overlap the other calls; inactive = mostly above about 0.92. Some of the results follow.

Assay: chemical genetic growth profiling, strain panel (AID 1159580);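 note: tested at 20 µM; growth read once vehicle control cultures reached saturation at 30 °C; 1 = growth at the plate median or of vehicle wells; lower values mean less growth of the strain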
Details: growth OD

Measured: normalized growth

C[C@H]1C(=O)O[C@@H]2CCN3CC=C(COC(=O)[C@](C)(O)[C@]1(C)O)[C@H]23
inactive: S. cerevisiae deletion strains, locus YKL068W, hits give low values 0.992 | S. cerevisiae deletion strains, locus YKL085W, strain MDH1 (second series), hits give low values 1.04 | S. cerevisiae deletion strains, locus YKL085W, strain MDH1, hits give low values 1.04 | S. cerevisiae deletion strains, locus YKL160W, strain elf1, hits give low values 0.991 | S. cerevisiae deletion strains, locus YKL190W, strain CNB1, hits give low values 1 | S. cerevisiae deletion strains, locus YKR001C, strain vps1, hits give low values 0.986 | S. cerevisiae deletion strains, locus YKR026C, strain gcn3, hits give low values 0.986 | S. cerevisiae deletion strains, locus YKR091W, strain srl3, hits give low values 0.975 | S. cerevisiae deletion strains, locus YLL001W, strain dnm1, hits give low values 0.976 | S. cerevisiae deletion strains, locus YLL026W, hits give low values 0.99 | S. cerevisiae deletion strains, locus YLL041C, strain sdh2, hits give low values 0.993 | S. cerevisiae deletion strains, locus YLR027C, strain aat2, hits give low values 0.993 | S. cerevisiae deletion strains, locus YLR039C, strain RIC1, hits give low values 0.989 | S. cerevisiae deletion strains, locus YLR058C, strain SHM2, hits give low values 0.99 | S. cerevisiae deletion strains, locus YLR102C, strain apc9, hits give low values 0.988 | S. cerevisiae deletion strains, locus YLR113W, strain HOG1, hits give low values 1.01 | S. cerevisiae deletion strains, locus YLR221C, strain rsa3, hits give low values 1.01 | S. cerevisiae deletion strains, locus YLR258W, strain gsy2, hits give low values 0.992 | S. cerevisiae deletion strains, locus YLR262C, strain YPT6 (second series), hits give low values 0.976 | S. cerevisiae deletion strains, locus YLR262C, strain YPT6, hits give low values 1.02 | S. cerevisiae deletion strains, locus YLR268W, strain sec22, hits give low values 0.988 | S. cerevisiae deletion strains, locus YLR320W, strain mms22, hits give low values 0.997 | S. cerevisiae deletion strains, locus YLR330W, strain CHS5, hits give low values 0.992 | S. cerevisiae deletion strains, locus YLR342W, strain FKS1 (second series), hits give low values 0.976 | S. cerevisiae deletion strains, locus YLR342W, strain FKS1, hits give low values 0.997 | S. cerevisiae deletion strains, locus YLR357W, strain rsc2, hits give low values 0.979 | S. cerevisiae deletion strains, locus YLR370C, strain arc18, hits give low values 0.986 | S. cerevisiae deletion strains, locus YLR371W, strain rom2, hits give low values 0.984 | S. cerevisiae deletion strains, locus YLR384C, strain iki3, hits give low values 0.987 | S. cerevisiae deletion strains, locus YLR418C, strain cdc73, hits give low values 0.985 | S. cerevisiae deletion strains, locus YML016C, strain PPZ1, hits give low values 0.987 | S. cerevisiae deletion strains, locus YML032C, strain rad52, hits give low values 0.993 | S. cerevisiae deletion strains, locus YML120C, strain ndi1, hits give low values 0.988 | S. cerevisiae deletion strains, locus YML124C, strain tub3, hits give low values 0.987 | S. cerevisiae deletion strains, locus YMR058W, strain fet3, hits give low values 0.997 | S. cerevisiae deletion strains, locus YMR078C, strain ctf18, hits give low values 0.983 | S. cerevisiae deletion strains, locus YMR125W, strain sto1, hits give low values 0.987 | S. cerevisiae deletion strains, locus YMR129W, hits give low values 0.998 | S. cerevisiae deletion strains, locus YMR205C, strain PFK2, hits give low values 0.986 | S. cerevisiae deletion strains, locus YMR223W, strain ubp8, hits give low values 0.991 | S. cerevisiae deletion strains, locus YMR231W, strain pep5, hits give low values 0.998 | S. cerevisiae deletion strains, locus YMR263W, strain SAP30, hits give low values 1 | S. cerevisiae deletion strains, locus YMR307W, strain GAS1, hits give low values 0.983 | S. cerevisiae deletion strains, locus YNL067W, strain RPL9B, hits give low values 1.02 | S. cerevisiae deletion strains, locus YNL071W, strain lat1, hits give low values 0.991 | S. cerevisiae deletion strains, locus YNL128W, strain TEP1, hits give low values 0.98 | S. cerevisiae deletion strains, locus YNL153C, strain GIM3, hits give low values 1.02 | S. cerevisiae deletion strains, locus YNL183C, strain NPR1, hits give low values 0.969 | S. cerevisiae deletion strains, locus YNL209W, strain ssb2, hits give low values 0.994 | S. cerevisiae deletion strains, locus YNL233W, strain BNI4, hits give low values 0.995 | S. cerevisiae deletion strains, locus YNL248C, strain rpa49, hits give low values 0.995 | S. cerevisiae deletion strains, locus YNL250W, strain rad50, hits give low values 0.978 | S. cerevisiae deletion strains, locus YNL271C, strain bni1, hits give low values 0.985 | S. cerevisiae deletion strains, locus YNL298W, strain CLA4, hits give low values 0.987 | S. cerevisiae deletion strains, locus YNL307C, strain MCK1, hits give low values 0.991 | S. cerevisiae deletion strains, locus YNL322C, strain KRE1 (second series), hits give low values 0.982 | S. cerevisiae deletion strains, locus YNL322C, strain KRE1, hits give low values 0.993 | S. cerevisiae deletion strains, locus YNR049C, strain mso1, hits give low values 0.989 | S. cerevisiae deletion strains, locus YNR052C, strain pop2, hits give low values 0.987 | S. cerevisiae deletion strains, locus YOL006C, strain TOP1, hits give low values 1.03 | S. cerevisiae deletion strains, locus YOL012C, strain htz1 0.746 | S. cerevisiae deletion strains, locus YOL147C, strain pex11, hits give low values 0.997 | S. cerevisiae deletion strains, locus YOR001W, strain rrp6, hits give low values 0.995 | S. cerevisiae deletion strains, locus YOR061W, strain CKA2, hits give low values 0.989 | S. cerevisiae deletion strains, locus YOR069W, strain VPS5, hits give low values 0.984 | S. cerevisiae deletion strains, locus YOR070C, strain gyp1, hits give low values 0.994 | S. cerevisiae deletion strains, locus YOR080W, strain dia2, hits give low values 0.994 | S. cerevisiae deletion strains, locus YOR083W, strain WHI5, hits give low values 1 | S. cerevisiae deletion strains, locus YOR106W, strain vam3, hits give low values 0.998 | S. cerevisiae deletion strains, locus YOR136W, strain idh2, hits give low values 0.99 | S. cerevisiae deletion strains, locus YOR144C, strain elg1, hits give low values 0.988 | S. cerevisiae deletion strains, locus YOR184W, strain ser1, hits give low values 1.02 | S. cerevisiae deletion strains, locus YOR231W, strain MKK1, hits give low values 0.98 | S. cerevisiae deletion strains, locus YOR265W, strain rbl2, hits give low values 0.996 | S. cerevisiae deletion strains, locus YOR270C, strain vph1, hits give low values 0.967 | S. cerevisiae deletion strains, locus YOR290C, strain snf2, hits give low values 0.998 | S. cerevisiae deletion strains, locus YOR316C, strain cot1, hits give low values 0.978 | S. cerevisiae deletion strains, locus YPL051W, strain arl3, hits give low values 0.992 | S. cerevisiae deletion strains, locus YPL055C, strain LGE1, hits give low values 1.06 | S. cerevisiae deletion strains, locus YPL078C, strain atp4, hits give low values 0.993 | S. cerevisiae deletion strains, locus YPL106C, strain sse1, hits give low values 0.98 | S. cerevisiae deletion strains, locus YPL240C, strain hsp82, hits give low values 0.986 | S. cerevisiae deletion strains, locus YPL256C, strain CLN2, hits give low values 0.992 | S. cerevisiae deletion strains, locus YPR119W, strain clb2, hits give low values 0.991 | S. cerevisiae deletion strains, locus YPR141C, strain kar3, hits give low values 0.98 | S. cerevisiae deletion strains, locus YPR163C, strain tif3, hits give low values 0.986 | S. cerevisiae deletion strains, locus YPR167C, strain met16, hits give low values 0.989 | S. cerevisiae deletion strains, strain wtn01, hits give low values 0.987 | S. cerevisiae strains, strain wild type, hits give low values 0.995
